Test results from PubChem BioAssay (EPA / NIEHS).
The source made the active and inactive calls. The calls were made as follows: active = hit-call score of the fitted dose curve at least 0.9, where 1 is the maximum; inactive = score below 0.9.

Assays:
[1] = read-out: Cyclin D2 (CCND2), CCND2 (gene 894); assay: LTEA_HepaRG_CCND2: Life Technologies and Expression Analysis (LTEA) Assay for Cyclin D2 (CCND2) using HepaRG (AID 2283449); details: mRNA level, 48 h; actives raise or lower the signal;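 also: CCND2 transcript measured by TaqMan qRT-PCR and normalised to three housekeeping genes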
Outline: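 Chemicals in 0.5% DMSO, eight half-log concentrations from 100 uM top, were applied in duplicate for 48 h to human HepaRG cells in serum-free induction medium. CCND2 mRNA by TaqMan qRT-PCR, normalised to ACTB/GAPDH/POLR2A; bidirectional fit versus DMSO.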

[2] = read-out: Cyclin Dependent Kinase Inhibitor 1A (CDKN1A), CDKN1A (gene 1026); assay: LTEA_HepaRG_CDKN1A: Life Technologies and Expression Analysis (LTEA) Assay for Cyclin Dependent Kinase Inhibitor 1A (CDKN1A) using HepaRG (AID 2283450); details: mRNA level, 48 h; actives raise or lower the signal
Outline: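 HepaRG, 48 h dosing, 8-pt half-log series from 100 uM top, 0.5% DMSO vehicle, duplicates. Readout: TaqMan qRT-PCR of CDKN1A transcript, housekeeping-normalized (ACTB, GAPDH, POLR2A). Up/down curve fit relative to DMSO.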

[3] = read-out: Cyclin D1 (CCND1), CCND1 (gene 595); assay: LTEA_HepaRG_CCND1: Life Technologies and Expression Analysis (LTEA) Assay for Cyclin D1 (CCND1) using HepaRG (AID 2283451); details: mRNA level, 48 h; actives raise or lower the signal
Outline: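 qRT-PCR (Fluidigm 96.96 array) read-out of transcript level, housekeeping-normalized (ACTB/GAPDH/POLR2A). HepaRG cells, 48 h chemical exposure, 8-point half-log series from 100 uM, 0.5% DMSO vehicle; gain or loss relative to DMSO baseline.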

[4] = read-out: catalase (CAT), CAT (gene 847); assay: LTEA_HepaRG_CAT: Life Technologies and Expression Analysis (LTEA) Assay for catalase (CAT) using HepaRG (AID 2283452); details: mRNA level, 48 h; actives raise or lower the signal
Outline: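 HepaRG cells in serum-free induction medium, 0.5% DMSO vehicle, exposed 48 h in duplicate over 8 half-log concentrations from 100 uM. CAT mRNA measured by qRT-PCR, normalized to ACTB, GAPDH, POLR2A; bidirectional fit versus DMSO.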

[5] = read-out: flavin-containing dimethylaniline monooxygenases 3 (FMO3), FMO3 (gene 2328); assay: LTEA_HepaRG_FMO3: Life Technologies and Expression Analysis (LTEA) Assay for flavin-containing dimethylaniline monooxygenases 3 (FMO3) using HepaRG (AID 2283453); details: mRNA level, 48 h; actives raise or lower the signal
Outline: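 Differentiated HepaRG cells in serum-free induction medium, exposed 48 h in duplicate to 8 half-log concentrations up to 100 uM in 0.5% DMSO. FMO3 mRNA by qRT-PCR, normalized to ACTB, GAPDH, POLR2A; bidirectional fit vs DMSO.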

[6] = read-out: Cytochrome P450 (CYP1A1), CYP1A1 (gene 1543); assay: LTEA_HepaRG_CYP1A1: Life Technologies and Expression Analysis (LTEA) Assay for Cytochrome P450 (CYP1A1) using HepaRG (AID 2283454); details: mRNA level, 48 h; actives raise or lower the signal
Outline: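 qRT-PCR read-out: CYP1A1 transcript normalized to three housekeeping genes, fitted bidirectionally against 0.5% DMSO vehicle baseline. Human HepaRG cells, 48 h chemical exposure, 8-point half-log series topping at 100 uM.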

[7] = read-out: CFLAR gene, CFLAR (gene 8837); assay: LTEA_HepaRG_CFLAR: Life Technologies and Expression Analysis (LTEA) Assay for CFLAR gene using HepaRG (AID 2283455); details: mRNA level, 48 h; actives raise or lower the signal
Outline: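 Differentiated HepaRG cells in serum-free induction medium were exposed 48 h in duplicate to eight half-log concentrations up to 100 uM in 0.5% DMSO; mRNA measured by TaqMan qRT-PCR, normalized to ACTB, GAPDH, POLR2A; bidirectional fitting versus DMSO.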

[8] = read-out: Forkhead box O1 (FOXO1), FOXO1 (gene 2308); assay: LTEA_HepaRG_FOXO1: Life Technologies and Expression Analysis (LTEA) Assay for Forkhead box O1 (FOXO1) using HepaRG (AID 2283456); details: mRNA level, 48 h; actives raise or lower the signal
Outline: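 Differentiated HepaRG cells, in serum-free induction medium with 0.5% DMSO, exposed 48 h in duplicate to 8-point half-log series from 100 uM. FOXO1 mRNA measured by TaqMan qRT-PCR, normalized to ACTB, GAPDH, POLR2A; bidirectional fit versus DMSO.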

[9] = read-out: growth arrest and DNA damage 45 (GADD45A), GADD45A (gene 1647); assay: LTEA_HepaRG_GADD45A: Life Technologies and Expression Analysis (LTEA) Assay for growth arrest and DNA damage 45 (GADD45A) using HepaRG (AID 2283458); details: mRNA level, 48 h; actives raise or lower the signal
Outline: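 Cells plated and cultured 48 h, switched to serum-free induction medium, then dosed for 48 h (100 uM top, half-log dilutions, 0.5% DMSO). RNA was isolated and transcript measured by Fluidigm qRT-PCR.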

[10] = read-out: Forkhead box O3 (FOXO3), FOXO3 (gene 2309); assay: LTEA_HepaRG_FOXO3: Life Technologies and Expression Analysis (LTEA) Assay for Forkhead box O3 (FOXO3) using HepaRG (AID 2283459); details: mRNA level, 48 h; actives raise or lower the signal
Outline: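 Differentiated human HepaRG cells, 48 h post-plating, exposed in duplicate for 48 h in serum-free induction medium; 8-point half-log series from 100 uM in 0.5% DMSO. FOXO3 mRNA by TaqMan qRT-PCR, normalized to ACTB/GAPDH/POLR2A; bidirectional fit versus DMSO.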

[11] = read-out: growth arrest and DNA damage 45 (GADD45B), GADD45B (gene 4616); assay: LTEA_HepaRG_GADD45B: Life Technologies and Expression Analysis (LTEA) Assay for growth arrest and DNA damage 45 (GADD45B) using HepaRG (AID 2283461); details: mRNA level, 48 h; actives raise or lower the signal
Outline: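 qRT-PCR read-out (Fluidigm TaqMan, housekeeping-normalized) of mRNA change in human HepaRG cells after 48 h chemical exposure; 8-point curve, top 100 uM, half-log steps, 0.5% DMSO vehicle; gain or loss fitted relative to DMSO baseline.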

[12] = read-out: ABC Transporter (ABCC3), ABCC3 (gene 8714); assay: LTEA_HepaRG_ABCC3: Life Technologies and Expression Analysis (LTEA) Assay for ABC Transporter (ABCC3) using HepaRG (AID 2283462); details: mRNA level, 48 h; actives raise or lower the signal
Outline: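 qRT-PCR read-out of ABCC3 transcript, normalized to three housekeeping genes (ACTB, GAPDH, POLR2A), after 48 h chemical exposure of human HepaRG cells. Eight half-log concentrations, highest 100 uM, in 0.5% DMSO; gain or loss fitted relative to DMSO baseline.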

[13] = read-out: ABC Transporter (ABCB11), ABCB11 (gene 8647); assay: LTEA_HepaRG_ABCB11: Life Technologies and Expression Analysis (LTEA) Assay for ABC Transporter (ABCB11) using HepaRG (AID 2283463); details: mRNA level, 48 h; actives raise or lower the signal
Outline: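 Differentiated human HepaRG cells in serum-free induction medium, dosed in duplicate for 48 h. Eight-point half-log series from 100 uM in 0.5% DMSO; ABCB11 mRNA by qRT-PCR, normalized to ACTB, GAPDH, POLR2A, fitted bidirectionally versus DMSO.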

[14] = read-out: ABC Transporter (ABCC2), ABCC2 (gene 1244); assay: LTEA_HepaRG_ABCC2: Life Technologies and Expression Analysis (LTEA) Assay for ABC Transporter (ABCC2) using HepaRG (AID 2283464); details: mRNA level, 48 h; actives raise or lower the signal
Outline: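 qRT-PCR (TaqMan, Fluidigm array) read-out of ABCC2 mRNA, normalized to three housekeeping genes. Differentiated HepaRG cells were treated 48 h in serum-free induction medium with 8-point half-log series from 100 uM in 0.5% DMSO; curves fitted bidirectionally relative to DMSO.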

[15] = read-out: Broad substrate specificity ATP-binding cassette transporter ABCG2 (Homo sapiens) (UniProt Q9UNQ0); assay: LTEA_HepaRG_ABCG2: Life Technologies and Expression Analysis (LTEA) Assay for ABC Transporter (ABCG2) using HepaRG (AID 2283465); details: mRNA level, 48 h; actives raise or lower the signal
Outline: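 Differentiated HepaRG cells were exposed for 48 h in serum-free induction medium to 8 half-log concentrations, top 100 uM, in 0.5% DMSO. ABCG2 mRNA was measured by qRT-PCR, normalized to ACTB, GAPDH and POLR2A, with bidirectional fitting versus DMSO.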

[16] = read-out: ATP-citrate lyase (ACLY), ACLY (gene 47); assay: LTEA_HepaRG_ACLY: Life Technologies and Expression Analysis (LTEA) Assay for ATP-citrate lyase (ACLY) using HepaRG (AID 2283466); details: mRNA level, 48 h; actives raise or lower the signal
Outline: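 Differentiated HepaRG cells exposed 48 h in serum-free induction medium to eight half-log concentrations up to 100 uM in 0.5% DMSO, duplicates. Transcript measured by Fluidigm TaqMan qRT-PCR, normalized to ACTB, GAPDH, POLR2A; bidirectional fit versus DMSO.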

[17] = read-out: Peroxisomal acyl-coenzyme A oxidase 1 (ACOX1) gene, ACOX1 (gene 51); assay: LTEA_HepaRG_ACOX1: Life Technologies and Expression Analysis (LTEA) Assay for Peroxisomal acyl-coenzyme A oxidase 1 (ACOX1) gene using HepaRG (AID 2283467); details: mRNA level, 48 h; actives raise or lower the signal
Outline: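 HepaRG cells, plated 48 h then switched to serum-free induction medium, were exposed in duplicate for 48 h to 8-point half-log concentrations up to 100 uM in 0.5% DMSO. ACOX1 mRNA was measured by qRT-PCR, normalized to ACTB/GAPDH/POLR2A, and fitted bidirectionally versus DMSO.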

[18] = read-out: Alkaline Phosphatase, Placental (ALPP) gene, ALPP (gene 250); assay: LTEA_HepaRG_ALPP: Life Technologies and Expression Analysis (LTEA) Assay for Alkaline Phosphatase, Placental (ALPP) gene using HepaRG (AID 2283468); details: mRNA level, 48 h; actives raise or lower the signal
Outline: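 qRT-PCR readout of ALPP mRNA (Fluidigm TaqMan), normalized to ACTB/GAPDH/POLR2A, after 48 h chemical exposure of HepaRG cells; 8-point half-log series, top 100 uM, 0.5% DMSO vehicle. Bidirectional curve fit versus DMSO baseline.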

[19] = CEETOX_H295R_TESTO: CeeTox H295R High-throughput Steroidogenesis Assay for Testosterone (TESTO) (AID 2283457); details: actives raise or lower the signal
Outline: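 Readout: testosterone quantified by HPLC-MS/MS (C18, ESI positive) after MTBE liquid-liquid extraction of culture medium. Cells were H295R, 48 h chemical exposure per OECD 456 with modifications. Gain or loss of signal fitted relative to DMSO.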

[20] = read-out: ABC Transporter (ABCB1), ABCB1 (gene 5243); assay: LTEA_HepaRG_ABCB1: Life Technologies and Expression Analysis (LTEA) Assay for ABC Transporter (ABCB1) using HepaRG (AID 2283460); details: mRNA level, 48 h; actives raise or lower the signal
Outline: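 HepaRG cells exposed in duplicate for 48 h in serum-free induction medium to eight half-log concentrations up to 100 uM in 0.5% DMSO. ABCB1 mRNA quantified by qRT-PCR, normalised to ACTB, GAPDH and POLR2A; fitted bidirectionally versus DMSO.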

Measured: AC50

Chain of Broad substrate specificity ATP-binding cassette transporter ABCG2 (Homo sapiens) (Q9UNQ0 whole entry, looked up): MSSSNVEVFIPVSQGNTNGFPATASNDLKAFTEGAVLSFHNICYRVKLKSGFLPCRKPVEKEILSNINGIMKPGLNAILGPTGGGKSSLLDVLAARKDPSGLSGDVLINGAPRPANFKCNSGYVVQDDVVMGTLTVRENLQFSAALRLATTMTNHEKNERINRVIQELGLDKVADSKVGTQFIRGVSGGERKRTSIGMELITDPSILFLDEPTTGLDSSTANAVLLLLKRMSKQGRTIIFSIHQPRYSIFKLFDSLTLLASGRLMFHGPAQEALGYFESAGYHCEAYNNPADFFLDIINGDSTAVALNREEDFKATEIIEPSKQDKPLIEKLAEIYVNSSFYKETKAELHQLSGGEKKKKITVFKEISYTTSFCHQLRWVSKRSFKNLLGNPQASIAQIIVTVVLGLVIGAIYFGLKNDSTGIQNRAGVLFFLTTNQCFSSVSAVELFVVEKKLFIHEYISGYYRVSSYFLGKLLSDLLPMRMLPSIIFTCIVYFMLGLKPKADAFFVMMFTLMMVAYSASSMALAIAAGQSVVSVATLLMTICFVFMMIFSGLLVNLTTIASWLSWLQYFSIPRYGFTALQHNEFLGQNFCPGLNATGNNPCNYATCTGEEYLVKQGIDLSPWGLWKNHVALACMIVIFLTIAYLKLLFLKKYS

CC1(C)NC(=O)NC1=O
not listed: [19] | [20]
inactive: all other assays above

COc1ccc(C)cc1N
not listed: [3]
inactive: all other assays above

CC(C)(C)c1cc(O)c(C(C)(C)C)cc1O
active: [4] 78.8 µM | [5] 78.1 µM | [7] 77.4 µM | [8] 77.7 µM | [9] 50 µM | [20] 90.3 µM | [12] 73.6 µM | [13] 72.7 µM | [14] 85.9 µM | [17] 77.3 µM | [18] 90.8 µM
inactive: [1] | [2] | [3] | [10] | [11] | [15] | [16]

C=CCc1ccc(O)c(OC)c1
not listed: [3] | [19]
inactive: all other assays above

Cc1cccc(C)c1O
active: [6] 50 µM
not listed: [19] | [20]
inactive: all other assays above

CC(=O)OCCOCCOCCOC(C)=O
not listed: [3] | [19]
inactive: all other assays above

CCc1c(C(=O)NN2CCCCC2)nn(-c2ccc(Cl)cc2Cl)c1-c1ccc(Br)cc1
active: [2] 11.4 µM | [4] 41 µM | [5] 35.5 µM | [6] 5.22 µM | [8] 84.3 µM | [9] 82.1 µM | [20] 86.8 µM | [11] 50 µM | [13] 39 µM | [14] 68.6 µM | [15] 50 µM | [16] 12.5 µM | [17] 32.3 µM | [18] 12.3 µM
inactive: [1] | [7] | [10] | [12]
